# Measured values reported in PubChem BioAssay (NCI).
# The panel holds about 83,000 compounds, 20% with a hit somewhere; the sample as a whole holds those more often.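 Single-dose data. Exposure time 48 hours. Values below 10 considered active.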 A number with no mark means an inactive call. Calls of active or inactive are those of the source.
# What was measured:
# Assay in all cases: NCI-60 one-dose screen, 48 h (100 = growth as untreated, 0 = no growth, -100 = all killed)
# Conditions in all cases: 10 µM unless noted
# RPMI-8226 leukemia = tested on: RPMI-8226 leukemia
# OVCAR-8 ovarian = tested on: OVCAR-8 ovarian
# OVCAR-5 ovarian = tested on: OVCAR-5 ovarian
# OVCAR-4 ovarian = tested on: OVCAR-4 ovarian
# SK-OV-3 ovarian = tested on: SK-OV-3 ovarian
# IGROV1 ovarian = tested on: IGROV1 ovarian
# OVCAR-3 ovarian = tested on: OVCAR-3 ovarian
# HS 578T breast = tested on: HS 578T breast
# NCI/ADR-RES ovarian = tested on: NCI/ADR-RES ovarian
# T-47D breast = tested on: T-47D breast
# BT-549 breast = tested on: BT-549 breast
# MDA-MB-435 melanoma = tested on: MDA-MB-435 melanoma
# SW-620 colon = tested on: SW-620 colon
# MCF7 breast = tested on: MCF7 breast
# HCT-116 colon = tested on: HCT-116 colon
# HCC-2998 colon = tested on: HCC-2998 colon
# KM12 colon = tested on: KM12 colon
Compound,growth (RPMI-8226 leukemia),growth (OVCAR-8 ovarian),growth (OVCAR-5 ovarian),growth (OVCAR-4 ovarian),growth (SK-OV-3 ovarian),growth (IGROV1 ovarian),growth (OVCAR-3 ovarian),growth (HS 578T breast),growth (NCI/ADR-RES ovarian),growth (T-47D breast),growth (BT-549 breast),growth (MDA-MB-435 melanoma),growth (SW-620 colon),growth (MCF7 breast),growth (HCT-116 colon),growth (HCC-2998 colon),growth (KM12 colon)
COc1nc(/C=C\Nc2ccc3c(c2)OCCOCCOCCOCCO3)nc(OC)n1,94.3%,108%,98.3%,95.5%,106%,97.2%,99.2%,89.9%,93.7%,87.5%,92.9%,94.8%,94%,93%,95.2%,98.2%,101%
C=C1C(=O)O[C@H]2[C@H]1CC/C(COC(=O)NCc1ccc(Cn3c(=O)sn(-c4ccccc4)c3=O)cc1)=C\CC[C@@]1(C)O[C@@H]21,1.88% (active),42%,68.3%,34.8%,134%,–,-15.6% (active),87.5%,106%,57.7%,51.3%,–,-13% (active),15.4%,5.85% (active),75.2%,96.8%
CCOC(=O)c1nnn(-c2no[n+]([O-])c2-c2ccc(OC)cc2)c1COc1cccc2cccnc12,4.48% (active),0.67% (active),48.6%,27%,12.4%,23.5%,16.8%,24.8%,–,53.1%,-14.7% (active),9.72% (active),26%,15.2%,9.49% (active),55.4%,19.7%
N#Cc1ccccc1-c1ccc(CN2C(=O)S/C(=C\c3ccc(Br)cc3)C2=O)cc1,103%,101%,101%,90.2%,94.3%,98.3%,112%,92.3%,94.1%,85.3%,95.9%,94.5%,–,95%,105%,98.9%,98.9%
COc1ccc(-c2cc(-c3cc(OC)ccc3OC)nc(SCC(C)=O)c2C#N)cc1,33.2%,80.8%,84.1%,69.6%,59.9%,83.9%,66.4%,76.1%,–,57.9%,61%,36.1%,92.1%,70.6%,74%,84.5%,60.2%
COc1cc(OC)c2c(=O)c3c(CC=C(C)C)cc(OC)c(O)c3oc2c1,81.7%,88.6%,96.2%,98.5%,96.6%,91.7%,92.8%,88.7%,78.8%,57.7%,77.5%,53.9%,99.7%,78.5%,81.6%,106%,66.4%
C=C1C(=O)O[C@@H]2C3C(=C(C)CC[C@@H]12)CC1O[C@]13C (some centres not stated),43.8% [6.75 µM],83.5% [6.75 µM],108% [6.75 µM],93.4% [6.75 µM],118% [6.75 µM],99.4% [6.75 µM],75.8% [6.75 µM],90.4% [6.75 µM],98.1% [6.75 µM],56.8% [6.75 µM],76.3% [6.75 µM],75.5% [6.75 µM],71.8% [6.75 µM],44.2% [6.75 µM],46.1% [6.75 µM],–,102% [6.75 µM]
O=C(/C=C/C12c3ccccc3C(c3ccccc31)C1C(=O)NC(=O)C12)c1ccc(I)cc1 (configuration not stated),3.09% (active),35.6%,73.4%,84.8%,83%,55.6%,9.43% (active),49.1%,50.9%,38.9%,46.1%,31.2%,–,16.5%,35.8%,–,57.8%
Cc1cc(O)cc(-c2nn(C)cc2-c2cc(N3CCOCC3)nc(-c3cccnc3)n2)c1,38.2%,47.1%,84.6%,73.1%,38.5%,45%,8.62% (active),20.5%,45.9%,28.8%,36.3%,3.68% (active),38.4%,14.9%,17.3%,63%,28.9%
CN(C)c1ccc([C@@H](C(=O)Nc2cccc([N+](=O)[O-])c2)N(C(=O)c2cc3ccccc3[nH]2)c2cccc([N+](=O)[O-])c2)cc1,92.6%,93.3%,94.7%,99.4%,103%,103%,111%,93.5%,–,84%,95.4%,108%,98.7%,89.6%,90.4%,107%,103%
COC(=O)c1nc(-c2ccccc2)oc1S(=O)(=O)N1CCCC(C)C1 (configuration not stated),51%,81.9%,87.4%,83.2%,110%,64%,48.9%,104%,100%,69.2%,75%,84.5%,35.4%,47.3%,63.9%,104%,97.7%
Nc1nc(C(=O)N/N=C/c2ccc(F)cc2)nn1-c1ccc(S(N)(=O)=O)cc1,91%,97.5%,104%,98.4%,105%,91.5%,102%,101%,98.3%,99.3%,114%,100%,99.2%,98.8%,101%,107%,96.7%
C=C(C)[C@@H]1CC[C@]2(COC3CCCCO3)CC[C@]3(C)[C@H](CC[C@@H]4[C@@]5(C)C=C(C=O)C(=O)C(C)(C)[C@@H]5CC[C@]43C)[C@@H]12 (some centres not stated),-6.13% (active),-39.2% (active),-19% (active),-34.7% (active),-40% (active),-64.8% (active),-65.1% (active),-24.3% (active),1.89% (active),-48.9% (active),-58.5% (active),-56.4% (active),-37.8% (active),-58.4% (active),-92.4% (active),-59% (active),-10.2% (active)
